# Measurements reported in publication PMC4336329 (PLoS ONE, 2015).
# Screen size: about 310,000 compounds; about 14,000 (4.5%) showed an effect of 50% or more. Effects have a minus sign here. This is one part of a sample in which strong results are shown more often than they occur.
# Biological target: human ether-à-go-go-related gene (hERG) potassium channel (human, UniProt Q12809)
# Experiment: primary screen, population patch clamp on CHO cells stably expressing hERG; higher = less effect of the substance
# 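Also: peak tail current of the secondary pulse compared with the same well before compound.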
# Sequence of human ether-à-go-go-related gene (hERG) potassium channel (Q12809 whole entry, looked up): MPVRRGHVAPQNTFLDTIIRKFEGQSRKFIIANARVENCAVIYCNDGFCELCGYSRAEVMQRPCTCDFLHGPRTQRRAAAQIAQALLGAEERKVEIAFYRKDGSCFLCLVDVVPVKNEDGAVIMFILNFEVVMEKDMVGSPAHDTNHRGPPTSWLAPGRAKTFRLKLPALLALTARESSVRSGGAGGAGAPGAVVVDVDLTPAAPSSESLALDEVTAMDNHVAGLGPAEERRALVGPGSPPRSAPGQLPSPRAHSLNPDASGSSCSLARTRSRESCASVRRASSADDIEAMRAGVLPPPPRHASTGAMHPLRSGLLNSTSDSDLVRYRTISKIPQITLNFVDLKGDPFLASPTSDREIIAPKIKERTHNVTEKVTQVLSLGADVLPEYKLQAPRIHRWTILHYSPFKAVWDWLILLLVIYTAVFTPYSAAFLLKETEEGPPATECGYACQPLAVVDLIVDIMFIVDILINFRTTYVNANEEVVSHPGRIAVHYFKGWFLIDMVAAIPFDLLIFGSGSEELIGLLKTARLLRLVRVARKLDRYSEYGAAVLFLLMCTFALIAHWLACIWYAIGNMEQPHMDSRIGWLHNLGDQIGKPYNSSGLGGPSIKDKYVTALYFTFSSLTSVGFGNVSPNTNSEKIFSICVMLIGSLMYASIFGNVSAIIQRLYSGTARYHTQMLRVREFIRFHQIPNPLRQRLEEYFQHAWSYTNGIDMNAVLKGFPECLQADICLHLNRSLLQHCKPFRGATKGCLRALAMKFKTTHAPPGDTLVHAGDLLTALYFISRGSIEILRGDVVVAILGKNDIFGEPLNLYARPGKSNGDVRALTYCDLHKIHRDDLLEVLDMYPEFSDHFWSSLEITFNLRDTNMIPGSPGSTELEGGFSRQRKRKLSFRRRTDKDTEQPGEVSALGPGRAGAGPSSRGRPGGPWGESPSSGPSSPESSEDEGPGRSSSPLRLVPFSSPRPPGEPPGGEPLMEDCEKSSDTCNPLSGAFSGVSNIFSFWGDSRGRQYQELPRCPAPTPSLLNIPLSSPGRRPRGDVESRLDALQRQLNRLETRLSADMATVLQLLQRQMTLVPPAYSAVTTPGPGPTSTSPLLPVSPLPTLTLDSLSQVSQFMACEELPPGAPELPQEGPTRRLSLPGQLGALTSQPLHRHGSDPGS
row,Compound,"hERG current change (%, negative = inhibition) at 10uM [%]"
1,COc1cccc(C2c3[nH]c4ccccc4c3CCN2Cc2cnn(C)c2)c1 (centres unmarked),-69.6
2,O=C(NCCN1CCOCC1)c1cc(-c2cccc(Cl)c2)on1,-4.73
3,CCOC(=O)C1CCN(CCC(=O)Nc2cc(C)ccc2C)CC1,-10.7
4,COc1ccc(NC(=O)C2CCN(c3cnccn3)CC2)cc1OC,15.5
5,CC1CCN(C(=O)c2ccc(-n3cnnn3)cc2)CC1,-72.1
6,COc1ccc(C(CNC(=O)c2ccc(OCc3ccccc3)cc2)N2CCOCC2)cc1 (centres unmarked),-18.1
7,N#Cc1nc(Cc2ccccc2)oc1N1CCC(Cc2ccccc2)CC1,24.5
8,O=C(COC(=O)CSc1ccc(F)cc1)NNC(=O)c1ccc([N+](=O)[O-])cc1,-30.2
9,CCOc1ccccc1-c1nc(CN2CCC(C(=O)N3CCOCC3)CC2)c(C)o1,-5.13
10,Cc1cc(-c2ccc(C)c(S(=O)(=O)NCCCN(Cc3ccccc3)C(C)C)c2)on1,-36.9
11,O=C(Nc1ccccc1-c1nnn(CC(=O)N2CCCc3ccccc32)n1)c1ccc(Cl)cc1,8.92
12,CN(Cc1cccs1)C(=O)c1cc(S(=O)(=O)N2CCOCC2)ccc1N1CCCC1,-27.1
13,CC(C)CC(=O)Nc1ccc(Cc2ccncc2)cc1,10.1
14,C=CCn1c(SCc2ccccc2)nc2scc(-c3ccc(C)o3)c2c1=O,8.76
15,CCCCCCCn1ccc(=N)cc1.I,-14.7
16,COC(=O)c1ccc(N2CCN(C)CC2)c(NC(=O)COc2ccc(C)cc2)c1,-20
17,O=C(CCc1nc2ccccc2c(=O)[nH]1)N1CCN(c2ccc(F)cc2)CC1,-68
18,CCOc1ccc(Br)cc1CNCCN1CCOCC1,1.31
19,C/C(CC(=O)Nc1cc(C)ccn1)=N\NC(=O)c1ccncc1,19.7
20,O=C(Cn1cc2c(n1)CCCCC2)NC1CCN(Cc2ccccc2)CC1,-58.5
21,Cc1cc(C(=O)Nn2c(-c3ccncc3)nc3ccccc3c2=O)ccc1[N+](=O)[O-],31.8

row,Compound,"hERG current change (%, negative = inhibition) at 10uM [%]"
1,N#Cc1cccc(S(=O)(=O)NCC(=O)NCc2ccc3c(c2)OCO3)c1,5.51
2,Cc1ccc(OCCCCN2CCCC(C)C2)c([N+](=O)[O-])c1.O=C(O)C(=O)O (centres unmarked),-69
3,Br.Cn1c(=N)n(CC(=O)O)c2ccccc21,-5.99
4,O=C(Nc1nnc(-c2ccc(Br)cc2)o1)c1cccc(N2C(=O)CCC2=O)c1,13.4
5,CCOc1ccc(CN(C)CC(=O)Nc2cc(C)c(C)cc2[N+](=O)[O-])cc1.CN(C)C=O,9.36
6,COC(=O)c1c(NC(=O)CSc2nccn2C)sc(C)c1C,-15.8
7,O=C(c1cn(Cc2ccccc2)nc1-c1cccnc1)N1CCN(Cc2ccccc2)CC1,-33.5
8,CN1CCN(C(CNC(=O)C(=O)Nc2ccc3c(c2)OCO3)c2ccc(F)cc2)CC1 (centres unmarked),-44.3
9,CCOC(=O)N1CCN(c2ccc([N+](=O)[O-])cc2)CC1,-59.4
10,Cc1ccc(Nc2nc(-c3ccc(O)cc3O)cs2)nc1,11.1
11,COc1ccc(Cl)cc1NC(=O)CSc1nnc(Cc2cccn2C)n1-c1ccc(F)cc1,-34.6
12,CCCCN(CC)S(=O)(=O)c1ccc(C(=O)Nc2nnc(-c3cccs3)o2)cc1,-8.71
13,CC(C)CN1CCN(Cc2ccc(C#CC(C)(C)O)cc2)CC1CCO (centres unmarked),8.57
14,Oc1ccc(/C=N/NP(=S)(c2ccccc2)c2ccccc2)cc1,-3.89
15,COc1ccc(S(=O)(=O)NCc2cccnc2)cc1C,17.1
16,COc1cc(CN2CCc3c([nH]c4ccccc34)C2)cc(OC)c1,-55.7
17,Cc1cc(=O)oc(C)c1C(=O)NCCCN1CCN(c2ccccc2F)CC1,-40.4
18,CCCC(=O)Oc1ccc(N(C(=O)CCC)S(=O)(=O)c2cccs2)cc1,10.9
19,CCCCN(CC)CCCNC(=O)c1cc2cc3ccc(C)cc3nc2o1,-53.4
20,CCOC(=O)CNC(=O)/C(=C\c1ccc(F)cc1)NC(=O)c1ccccc1,-26.4
21,CCOc1ccc(CN(C)CC(=O)NNC(=O)c2ccc(Cl)cc2)cc1OC,-60.3

row,Compound,"hERG current change (%, negative = inhibition) at 10uM [%]"
1,N#Cc1ccc(N2CCN(C(=O)c3cccs3)CC2)c(F)c1,-55.7
2,CC(NC(=O)c1ccccc1)c1nnc(SCc2nc3ccccc3c(=O)[nH]2)n1C (centres unmarked),14
3,Cc1ccc(-n2c(C)c(C)c3c(NCCO)ncnc32)cc1,6.27
4,O=C(CCCNC(=O)c1ccc(Cl)cc1)Nc1cccc(S(=O)(=O)N2CCCCC2)c1,-20.2
5,CC(C)NC(=O)CSCc1ccccc1Cl,12.9
6,COc1ccc(C(=O)CC(=O)C(=O)Nc2ccc(Cl)cc2)cc1,7.74
7,Cc1ccc(C(=O)NCC(=O)OCCOc2cccc(Cl)c2)cc1,-7.72
8,Cc1ccc(NC(=O)c2ccc([N+](=O)[O-])cc2)cc1S(=O)(=O)N(C)C,-39.6
9,CN(C)CCCN(C(=O)c1ccc2c(c1)OCCO2)c1nc2cc3c(cc2s1)OCO3.Cl,-56
10,CCOC(=O)N1CCC(NC(=O)c2cc3c(=O)[nH]c4ccccc4c3n2C)CC1,-3.23
11,CC(C)CCNC(=S)Nc1ccc2nc3n(c(=O)c2c1)CCCCC3,-46.2
12,N/C(=N\OC(=O)c1ccc2ccccc2c1)c1ccccn1,28.3
13,O=C(NCc1ccc(F)cc1)C(C(=O)NCc1ccc(F)cc1)c1ncc(C(F)(F)F)cc1Cl,1.56
14,CCOc1ccc(CN2CCC(n3nccc3NC(=O)c3ccccc3OC)CC2)cc1,-82.8
15,O=c1c2ccccc2ncn1-c1ccc(Cl)cc1[N+](=O)[O-],-4.65
16,COc1cc(NC(=O)Nc2cccc([N+](=O)[O-])c2)cc(OC)c1,1.42
17,Cc1cc(=O)[nH]c(N/N=C/c2c(C)oc3ccccc23)n1,-0.943
18,CC(C)(C)c1cc(NC(=O)CSc2nnc(N)s2)n(-c2ccccc2)n1,-29.1
19,CCc1ccc(-c2nc(CSCC(=O)N3CCN(c4ccccn4)CC3)c(C)o2)cc1,-50.7
20,CCCCCC[N+](C)(C)CC/C=C1/c2ccccc2Sc2ccc(Cl)cc21.[Br-],-75.2
